Test results taken from PubChem BioAssay AID1508600 (Functional Genomics Laboratory (NCATS/FGL), 2020).
The whole screen tested about 53,000 sequences, of which about 3,700 (7%) were called active. The entries come from a sample that favours actives as a whole. Unmarked numbers belong to inactive results.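 The calls were made as follows: active = gene knockdowns whose robust z-score for IL-1 alpha signal is at least 2 or at most -2, so actives lie on both sides; inactive = the rest.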

Assay: Components of the Cytosolic LPS Sensing Pathway: Gene Identification via Genome-wide siRNA Screen;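 also: robust z of the log signal after scaling to non-targeting control siRNA wells of the plate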
Conditions: RAW264.7 macrophages, IL-1a HTRF, actives lie on both sides, screened at 100 nM (by protocol), cells primed 5 h with Pam3CSK4 first
Outline: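 Three distinct siRNAs per gene were tested singly at 100 nM in RAW264.7 macrophages. Following Pam3CSK4 priming and 24 hour LipidA transfection, IL-1a secretion was read by HTRF.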

Sequence | z-score
CCCAAAGAUAGAGCUCUGUTT against Sec61a2 | -1.94
GGCACUGGAAAUAAAACCCTT against S100a14 | -0.766
GGAACCUAGAGAAAAAGAATT against Iyd | -1.18
GGAGAUAAUAAUGAAGUCGTT against Sec11c | 0.353
GGUCCUGGACUUCAUGCUATT against Galnt6 | 2.75 (active)
GGAUGACAUUUCAGUGUGGTT against Matn4 | 0.561
GCCCUACUAAGUCAAUUAATT against 1700055D18Rik | 0.248
GGAUAUCCGUGAGAUUUCATT against Timm9 | 3.7 (active)
GCGAUACCAGGGACUACAUTT against Zfp692 | 1.75
GGUUUCACAUUCAUCAACUTT against Ccdc14 | -1.02
GGAGAGAAAGAAUUUCAUCTT against Chordc1 | 0.185
GGGUCUGAUCACUUAUAUUTT against Lysmd3 | 2.02 (active)
GGUCACACCCACCAUUACGTT against Serpina11 | -0.765
GGGAAGUGGGAUUCCUAAGTT against Fam220a | 0.218
CCUGCCAAUCUGUCUAAGUTT against Haus1 | -0.121
GGCCCUGACAGAGGAAAAATT against Impa2 | -1.16
GGGCCUAUCUGAAAGUUUATT against Nrm | -0.262
GGGAAAAGAUCGACAAAGATT against Plk2 | -0.217
GGCCAUUGAGCUCAACCCUTT against Sgta | -1.88
GCUGAAAGGAAUGUGCUCATT against Hspa8 | -1.57
GCUGUUAUAACCUUGUUACTT against Rspry1 | 1.19
CAACUCUCUUGCUCAGACATT against Olfr814 | -0.268

Sequence | z-score
GGAAGUCCAACUUCUUCCATT against Ebf4 | -0.153
GGAGCGAGAAGCUUUAGAATT against Ubxn1 | 0.61
GGUGUAUCGGAACAGUGAGTT against Det1 | -2.8 (active)
GAGAUAAGAUGGGAAAAAATT against Ssbp2 | -0.338
GGAUAGCAGCUGAGUUUUATT against Asb5 | 2.57 (active)
GCAUAUGAUUGUCAUGAGUTT against Olfr319 | -1.47
GGCCAAGGUCAAUAACUCCTT against Rfc1 | -0.755
GGAAUAGGAGCAAGUGUACTT against 9930021J03Rik | 1.03
GGCAUCUUCAUGUACUUGCTT against Olfr1445 | 1.5
GGACUCUGUAGUUGAAGAUTT against Pogz | -0.882
GGAACAAUUUGAUCCAGCATT against Mbnl2 | -1.67
GCAUUACACUUAACUGACGTT against Zfp652 | -1.28
GGAUGUGGCUGCUUUGAAGTT against Mettl27 | -1.38
GGAUAACCAACAAGGUUUUTT against Mgst1 | 0.701
GGAUGAUGUUCCCAUGCAATT against Cdca7l | -0.45
GCCUCUGGCAGAGAAAAGATT against 4930579K19Rik | -1.78
GGUAUAAGGAUUCUUUGAATT against Alg13 | -2.8 (active)
GGUAUCAUUUACUUUGAACTT against Gtf2f2 | -0.0825
GGUUCAAGAGGAGACUACUTT against BC005624 | -0.127
GGUUAUAGAUGUAAAGUCUTT against Isg20l2 | -0.847
GGACAACUCAGAUUGGACUTT against Adprhl2 | -1.22
GGUCUACCAUUUCACCUUGTT against Cops4 | 1.19

Sequence | z-score
GCAGAGGAGUUUUCAAUUUTT against Il17rb | 0.997
GCCUUGUUGUGUUGGCUUATT against Olfr1111 | 0.549
GGUAUUGUGAAACGUACACTT against Ky | 0.914
GGAAUCAUUGACGUAAUCATT against Chil3 | 1.99
GGUUAAGGAGAAAUGUGAUTT against Mob3a | -0.0804
CAUAUUCCUUGCAUUACAATT against Taok3 | 0.929
GGCAUUACAGUGUUUCUGCTT against Tgfbr1 | -0.288
GGGCUGUGAUCAAACAUGGTT against Ano9 | -1.38
GGAACACAGAGGUAAAAGGTT against Olfr446 | -2.66 (active)
ACUUCGUAAAAGAGCACAATT against Platr25 | 1.02
GGUGCAAGUGCAGUUUCAATT against Fxyd6 | 2.38 (active)
GGCAUCGUCACCAAACUGUTT against Fgf11 | -2.51 (active)
GGAUUCACGUAAGAUUGACTT against Prl6a1 | 0.0592
GCGGUUAUAAUGGGACCAUTT against Kif15 | 3.21 (active)
GGUUUUGUCCAGAAGAAUATT against Kl | -0.574
CCAGCAGCCUUCUAACUAUTT against Hnrnpa2b1 | 2.14 (active)
GGAGGAACACAAGAUUUUCTT against Ppp2r5c | -0.322
CGAUUGCUAAGGUGUUUGATT against Sfmbt1 | -0.45
CCCAUCUCACUAUUUAAUATT against Lrrc3b | -1.23
GGAGAGAAAAAAGUCUCUCTT against Olfr66 | 2.55 (active)
GGUGCCAUUCAUCUUUCAATT against Tmprss3 | 1.85
GGUGCCGCACACAAACAAUTT against Hipk2 | -2.02 (active)

Sequence | z-score
GGUACUCCUAGAACUCUACTT against 2410002F23Rik | 1.01
CCAGGAUCCUGUUUCUGACTT against AF067061 | 2.19 (active)
GCCGCAUCCACACAUCUCUTT against Daam2 | 0.465
UCAUCGCAACCAUCCACAGTT against Olfr530 | 0.464
CGAGAUAGAGUCUGGAAUUTT against 1700092C17Rik | 3.91 (active)
GCCUGGUUACAGCAUUAACTT against Rimkla | -1.75
CCACGUCCUCUACUUGUAUTT against Nmbr | -0.813
GCCACACCAAUAGAAGUGUTT against Csnk1g3 | -2.42 (active)
GGAAAGGAACAUAUUUGACTT against Gss | 0.0774
GGCAAAGGCUAUCGCUCACTT against Smpd2 | -1.46
GCACUUACCGGAUCCAUUGTT against Clk4 | -0.793
GGCGGUUUUAGUGAAUAACTT against Golm1 | 2.17 (active)
GGCAGAAGUCCAACUUCUUTT against Pirt | -0.363
CGCACUGGAUAAUAUCAGCTT against Dok5 | 0.0135
GAUGAAAGCUACAAUGAAGTT against Srpx2 | 1.67
CCGUUCCAUCAUUAAGACCTT against Tssk2 | 0.359
GGGUGAAGUAGGUGAAAAATT against H2-M10.6 | -0.361
CCAUCAUGAACACUCAACATT against Olfr462 | -2.59 (active)
GGCAGUACUGUCCAGAUGATT against Gsdma2 | -2.12 (active)
GGACAAAAGCAAAGAAAAGTT against R3hdm2 | -0.822
GGUGCAUUUUCUAGAAUCATT against Usp45 | 0.933
GAAUCUGGUGAAGUAUUAUTT against Phip | 0.518

Sequence | z-score
GCGAGUUGUUUCCAUAGUUTT against Gpr22 | -0.388
CAGGAUUCCUUGGACAUACTT against Olfr477 | -0.559
UACUUAGGCCCUUGAGCAUTT against Timm10 | 0.725
GGCAGUUCUCCAGUGCUUUTT against Mtss1 | -1.32
GGGCUUUCCUCAAGGUAGUTT against Olfr62 | -1.39
CCUUAUAAUUGACACUGAUTT against Toe1 | 0.312
CCUCCUCUCUGUUUUCUACTT against Olfr699 | -1.16
CCCUGGGCAGUUUGCAUGUTT against Dgcr2 | 0.815
GGUUCUUCGAAGCAAUAGCTT against Sphkap | -0.973
CCUUUUCAAGCUAACAACATT against Gba2 | -0.0808
CCGUGUUCCGAGGAUAUGUTT against Cyp2e1 | -0.212
GGCCAAUUCCAGUGAGAUGTT against Lgsn | -0.0795
GGCUAUGUAGAUGGUUUUGTT against B830017H08Rik | 2.65 (active)
GCAGGAGUCAAAUUUUCUATT against Nemp1 | -0.795
GGUUUAGCUGCAUUAAAAGTT against Lrrc27 | 0.956
CGUGUAAACGCAAUUAAAATT against Zfp870 | 0.272
GCCCAUCACAAAUAAACAATT against B230340J04Rik | -1.17
GGCAAAGCAACAAUAUCUATT against Cct7 | -0.809
GCUAAAUUCAGCUGAGGCUTT against Kdm4d | -0.217
